High-throughput results deposited in PubChem by National Center for Advancing Translational Sciences (NCATS).
TSHR antag – antagonists of human thyroid stimulating hormone receptor | AID 504810 | TSHR-expressing cells, TSH-stimulated cAMP HTRF, 2 h; stronger effect = lower value | activity change, negative = inhibition, % at 11.5 µM | P16473 | 0.2% of 330,000 active;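 active = activity change below a set negative limit, meaning inhibition stronger than a set level, cut at about -70% in these data; inconclusive = activity change between two set negative limits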; note: % is set by controls: 0 for no effect and ±100 for the full control effect
Target sequence (P16473 whole entry, looked up): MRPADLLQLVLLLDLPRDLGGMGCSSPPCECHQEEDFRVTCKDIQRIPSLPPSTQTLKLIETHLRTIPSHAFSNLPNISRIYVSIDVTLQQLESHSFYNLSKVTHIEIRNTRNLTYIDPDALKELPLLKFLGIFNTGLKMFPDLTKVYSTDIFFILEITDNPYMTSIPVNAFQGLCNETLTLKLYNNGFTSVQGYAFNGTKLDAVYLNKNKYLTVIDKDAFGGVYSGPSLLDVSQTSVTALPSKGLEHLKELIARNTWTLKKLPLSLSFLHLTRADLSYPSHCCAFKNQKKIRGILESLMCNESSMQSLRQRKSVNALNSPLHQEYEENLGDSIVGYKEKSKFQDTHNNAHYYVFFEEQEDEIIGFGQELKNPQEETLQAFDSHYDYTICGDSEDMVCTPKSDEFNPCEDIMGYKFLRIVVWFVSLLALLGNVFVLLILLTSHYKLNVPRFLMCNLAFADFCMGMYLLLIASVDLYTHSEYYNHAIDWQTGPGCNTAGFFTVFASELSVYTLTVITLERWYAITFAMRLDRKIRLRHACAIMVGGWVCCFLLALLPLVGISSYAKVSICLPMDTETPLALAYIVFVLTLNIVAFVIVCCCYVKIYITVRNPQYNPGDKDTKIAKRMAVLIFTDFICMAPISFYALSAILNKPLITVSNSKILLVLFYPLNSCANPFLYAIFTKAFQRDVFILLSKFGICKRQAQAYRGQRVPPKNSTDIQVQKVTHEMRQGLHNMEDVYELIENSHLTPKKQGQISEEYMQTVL
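TSHR-expressing cells were treated with compounds, then stimulated with TSH at EC80 (4nM final) for 2 hours at 37 deg C. Cellular cAMP was measured by HTRF competition between lysate cAMP and cAMP-d2 for a cryptate-labelled anti-cAMP antibody.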
FBPA coupling cs – coupling enzyme interference in Giardia aldolase counter-screen; AID 2472; activity change, negative = inhibition, % at 58.2 µM, hits read low; coupling enzyme system counterscreen, AmpLite Red fluorescence; 0.67% of 290,000 active; in the data active = activity change below about -30%; note: % is set by controls: 0 for no effect and ±100 for the full control effect
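Final compound at 57.5 uM, incubated 10 min at RT with coupling enzyme reagent (glyceraldehyde-3-phosphate), then 20 min with substrate and AmpLite Red detection. Fluorescence read at 525/598 nm; tests interference with the coupling assay, not aldolase inhibition.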
TCR activator – T cell receptor activation. primary human leukocytes, anti-CD3, IL-2 HTRF, 48 h. Potency, µM (highest dose often 9.22 µM), without a hit: top-dose activation of IL-2 secretion, most hits filed as activators. 330,000 tested, under 10 active; note: % of control where 0% means no effect
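IL-2 release read by HTRF sandwich (Eu cryptate donor, d2 acceptor, 665 nm emission) after 48 hr exposure of primary human leukocytes to compound together with anti-CD3 beads in the absence of co-stimulatory signals.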
TRb-SRC2 inh – TRbeta-SRC2 interaction inhibition | Potency, µM (series often up to 106 µM), for inactives: at the top dose activity change, negative = inhibition, hits mostly inhibitors | TRbeta-SRC2 peptide binding, fluorescence polarization; receptor liganded with 1 µM T3 | 0.065% of 280,000 active | P10828;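 note: potency is the fitted concentration of half-maximal effect; plate controls were bound peptide for no effect and peptide without receptor for full effect; nearly all actives have a fitted effect of over 50% in size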
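Each compound concentration gave % activity, normalized to unbound and bound Texas Red SRC2 controls, from polarization read after 5 hr ambient incubation with T3-loaded human TRb LBD.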
NPSR antagonist – antagonists of human neuropeptide S receptor cAMP signaling. Q6W5P4. 1% of 220,000 active. Potency, µM (titrated, usually from 38.3 µM), for the others: top-dose activity change, negative = inhibition, actives largely listed as inhibitors. CHO-NPSR cells, cAMP TR-FRET, antagonist mode; note: potency is the fitted concentration of half-maximal effect; % is set by controls: 0 for no effect and ±100 for the full control effect; nearly all actives have a fitted effect of over 50% in size
TR SRC2 fluor cs – Texas Red fluorescence interference in TRb-SRC2 counter-screen | TRb/SRC2 Texas Red total fluorescence interference | Potency, µM (highest dose often 106 µM), without a hit: at the highest dose fluorescence change, negative = quenching | 0.29% of 280,000 active; active = well fitted curve in either direction with a large enough effect; inconclusive = small, poorly fitted or top-dose-only effect; note: potency is the fitted concentration of half-maximal effect; % is set by controls: 0 for no effect and ±100 for the full control effect
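Flags fluorescent or light-absorbing compounds by total fluorescence, S + 2P, at 555 nm excitation and 632 nm emission. Mixture: 20 nM Texas Red SRC2 peptide, 0.6 uM human TRb LBD, 1 uM T3, 5% DMSO; compound exposure 5 h at ambient temperature.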
* marks the source's active call; other numbers are inactive results; [ ] = another dose, or the depositor's remark. Hits are enriched below; roughly 1% of the tested compounds scored in any of these assays. Unless noted, calls come from the whole dose curve; as a rule, active = well fitted curve in the direction sought with a large enough effect; inconclusive = small, poorly fitted or top-dose-only effect, or another doubt; inactive = no such curve, though single readings can be large; an effect the other way counts as inactive or inconclusive.

How did COc1ccccc1CNC(=O)CCCCn1c(=O)c2ccccc2n(CC(=O)Nc2c(C)cc(C)cc2C)c1=O do in these assays?
TRb-SRC2 inh: 4.8%; TR SRC2 fluor cs: 2.7%

What do the screens show for `O=[N+]([O-])c1ccc(Sc2cccc[n+]2[O-])c2nonc12`?
TSHR antag: -91.3*; FBPA coupling cs: -80.3*; TCR activator: 9.5%; TRb-SRC2 inh: -16.1%; NPSR antagonist: inconclusive; TR SRC2 fluor cs: -27.0%

Results for Cc1ccc(Sc2c([N+](=O)[O-])c(=O)n(C)c3ccccc23)cc1 ?
TSHR antag: -72.6*; FBPA coupling cs: -1.5; TCR activator: -4.1%

How did O=C(Nc1cccc(Cl)c1)OCC#CCCl do in these assays?
FBPA coupling cs: -38.3*; TRb-SRC2 inh: 0.794µM*; TR SRC2 fluor cs: 7.94µM*[fluorescent]

What do the screens show for `CCOC(=O)C1CCN(C(=O)c2ccc3c(c2)sc2nc(-c4ccc(OC)cc4)cn23)CC1`?
TRb-SRC2 inh: -22.4%; TR SRC2 fluor cs: 316µM*[quencher]

What do the screens show for `CCCCNC(=O)NS(=O)(=O)c1ccc(CO)cc1`?
FBPA coupling cs: -1.0; TRb-SRC2 inh: -2.0%; TR SRC2 fluor cs: 1.2%

Results for Cc1[nH][nH]c(=O)c1C(c1ccc(-c2cccc(Cl)c2)o1)c1c(C)[nH][nH]c1=O ?
TSHR antag: 11.9; FBPA coupling cs: -48.3*; TCR activator: 7.6%; TRb-SRC2 inh: inconclusive; NPSR antagonist: 4.7%; TR SRC2 fluor cs: -2.1%

How did C=CCC(CC=C)(CNC(=O)C(=O)Nc1cccc(C(F)(F)F)c1)c1ccccc1 do in these assays?
TRb-SRC2 inh: -6.2%; TR SRC2 fluor cs: 1.3%

What do the screens show for `CCc1cccc(C)c1NC(=O)CSc1nc2ccccc2nc1Cc1ccccc1`?
TRb-SRC2 inh: 4.7%; TR SRC2 fluor cs: -2.8%

Results for Cc1cccn2c(=O)c(/C=C(\C#N)C(=O)NC3CCS(=O)(=O)C3)c(N3CCC(C(N)=O)CC3)nc12 (configuration not stated) ?
TSHR antag: 23.0; FBPA coupling cs: -0.4; TCR activator: 0.8%[46.1 µM]; TRb-SRC2 inh: -19.7%[53 µM]; NPSR antagonist: -20.3%; TR SRC2 fluor cs: 0.0003µM*[quencher]

Results for O=C(O)c1cccc(C(=O)O)n1 ?
TSHR antag: 0.4; FBPA coupling cs: -79.5*; TRb-SRC2 inh: -1.2%; NPSR antagonist: 10.0%[46.1 µM]; TR SRC2 fluor cs: -3.5%

Results for CCS(=O)(=O)c1ncc(Cl)c(C(=O)Nc2ccccc2)n1 ?
TRb-SRC2 inh: -4.2%; TR SRC2 fluor cs: inconclusive

Results for Cn1c(=O)c(NCCc2ccccc2)c2c3c(cccc31)C(=O)c1ccccc1-2 ?
TSHR antag: 0.5; FBPA coupling cs: -0.2; TCR activator: -6.8%; TRb-SRC2 inh: 28.2µM*; NPSR antagonist: inconclusive; TR SRC2 fluor cs: 44.7µM*[fluorescent]

What do the screens show for `O=c1[nH]nc(Cc2ccc(-c3cccc(Cl)c3)o2)c2ccccc12`?
TSHR antag: -41.1; FBPA coupling cs: -1.2; TCR activator: -5.7%; TRb-SRC2 inh: 0.2%; NPSR antagonist: -16.1%[46.1 µM]; TR SRC2 fluor cs: -1.6%

What do the screens show for `O=C1CSC2(C(=O)N(Cc3ccccc3F)c3ccccc32)N1c1cccc(C(F)(F)F)c1` (configuration not stated)?
TRb-SRC2 inh: -8.5%; TR SRC2 fluor cs: -1.8%

What do the screens show for `N#CC1=C(N)N(c2ccc(F)cc2)C2=C(C1c1ccc(O)cc1)S(=O)(=O)CC2` (configuration not stated)?
TSHR antag: 0.7; FBPA coupling cs: -25.6; TCR activator: 1.8%; TRb-SRC2 inh: inconclusive; NPSR antagonist: -34.8%; TR SRC2 fluor cs: 44.7µM*[fluorescent]

Results for CCOC(=O)C1CCN(S(=O)(=O)c2ccc(CN3C(=O)c4cccnc4C3=O)cc2)CC1 ?
TSHR antag: 34.1; FBPA coupling cs: -1.0; TCR activator: 2.5%

How did Cn1c(SCC(=O)NC2CCCCC2)nnc1-c1ccncc1 do in these assays?
TSHR antag: -15.5; FBPA coupling cs: -1.0; TCR activator: -2.2%

How did COC(=O)c1ccc(C(=O)OC)c(NC(=O)CSc2n[nH]c(N)n2)c1 do in these assays?
TSHR antag: 3.7; TCR activator: -5.0%

Results for Cc1ccc2[nH]c(=O)c(CN(C(=O)c3cccc(Cl)c3)C(C)(C)C)cc2c1 ?
TRb-SRC2 inh: -18.0%[53 µM]; TR SRC2 fluor cs: 31.6µM*[quencher]

What do the screens show for `CCCCNC(=O)CSc1nc2ccc(N3CCOCC3)cc2c(=O)n1CCc1ccccc1`?
TSHR antag: 2.3; FBPA coupling cs: -36.7*; TCR activator: 8.2%; TRb-SRC2 inh: -19.2%; NPSR antagonist: -25.4%; TR SRC2 fluor cs: -0.7%

What do the screens show for `CC1=[N+](C)c2ccc3ccccc3c2C1(C)C`?
TSHR antag: 4.4; FBPA coupling cs: -13.8; TCR activator: -6.1%[46.1 µM]; TRb-SRC2 inh: 31.6µM*; NPSR antagonist: 17.2%; TR SRC2 fluor cs: 4.47µM*[fluorescent]

How did Cc1cc(C)cc(Nc2cc(C(=O)NC3CCC(C)CC3)c3ccccc3n2)c1 (configuration not stated) do in these assays?
TRb-SRC2 inh: -13.1%; TR SRC2 fluor cs: 0.7%

Results for CCN(CCCNC(=O)Cn1ncc2c([nH]c3ccc(C)cc32)c1=O)c1cccc(C)c1 ?
TSHR antag: -132.6*; FBPA coupling cs: -3.0; TCR activator: -1.5%; TRb-SRC2 inh: 1.9%; TR SRC2 fluor cs: 3.6%

Results for CCOC(=O)CSc1nc2ccc(N3CCOCC3)cc2c(=O)n1Cc1ccccc1 ?
TSHR antag: 2.2; FBPA coupling cs: -31.9*; TCR activator: -3.7%; TRb-SRC2 inh: 2.0%; NPSR antagonist: -20.7%[46.1 µM]; TR SRC2 fluor cs: -3.0%

Results for CCOc1ccc(NC(=O)CC2C(=O)N(c3ccc(F)cc3)C(=O)N2CCc2sccc2C)cc1 (configuration not stated) ?
TRb-SRC2 inh: 6.2%; TR SRC2 fluor cs: -0.7%

What do the screens show for `CCOc1ccc(NC(=O)N2CCN(S(=O)(=O)c3ccc4c(ccn4C)c3)CC2)cc1`?
TRb-SRC2 inh: 1.6%; TR SRC2 fluor cs: -2.1%
